Measurements as given in the supplement of paper PMC11417369.
In all, about 25,000 sequences were measured (“ln(normalized median fluorescence intensity)”: median about 6.7, highest 2% from about 10 on). For the sample, the highest values were picked, then their nearest neighbours and some sequences at random.

System: PfHDP1 homeodomain (GST-tagged)
Assay: gcPBM binding intensity (ln(normalized median fluorescence intensity)); higher = stronger DNA binding
In short: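 Binding intensity is defined as the maximum Masliner-normalised natural-log median intensity across replicate spots for either probe orientation. It was measured on an Agilent 4 × 180k array of primer-extended double-stranded 36-bp intergenic genomic probes and negative controls, to which GST-tagged P. falciparum DNA-binding domains made in E. coli were applied for 1 h in 1× PBS with 1% milk, 0.2 mg/ml BSA, 0.5% salmon testes DNA and 0.03% Triton X-100. Detection was by Alexa488 anti-GST antibody and scanning at 488 nm.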

Sequence	gcPBM binding intensity (ln)
TATTATAATATTTATACACACATAATTTTGATAAAT [CACACA_site583]	6.45
GCATATGTTTATTGCACACACCAAAAAGAAAACATA [CACACA_site4384]	10.5
TATATATATTTTTATGCACACACAAAGAAAATTTTC [CACACA_site8931]	10.1
TTAATATAACTTTTTGCACACTTAATTTTTTTTTTT [CACACA_site3364]	10.2
ATTAAAAATTATATTTTATAAAAATTAAAAGAAATA [CACACA_negctrl_site65]	6.47
TAAAGAAACTATTCAACACACGGTCTAATTATTACA [CACACA_site1064]	6.15
CATATGTATATGACTACACACAAGGGTGTACCTATA [CACACA_site6670]	6.34
ATACTGTATAGTCGCACACAAAAATATAAAATATTT [CACACA_site6004]	6.65
TCTTTTATGCACATTGAGTAAACAACATATTTTTAA [TGCATGCA_negctrl_site561]	10.9
TGTATATAATCGAGTGCACACACAAAAAAAAAGTGA [CACACA_site8417]	10.1
AAGTTTTCTTAAAGATGTACTTTTTAAAAATAAAAT [XGTACX_site3063]	6.15
ATACGCACACATATATGTACATATTGTATATATATA [XGTACX_site3962]	8.34
AATATAATATAATGCACACATAAAAAAAAAAAAAAA [CACACA_site304]	10.9
TATACATATATAAATGCATGTTGATATTAATAGTTA [TGCATGCA_site639]	6.53
TTTTGAAACATATGATGTACACGAACATTTAAAAAA [XGTACX_site474]	6.6
CTTGTCATTGGGCACACACACATGTATAGGTTATTA [CACACA_site3058]	6.49
ATATATTTTATACATACACACATATATATATTTTTT [CACACA_site3940]	6.83
TTTCACATATATATGGTGCATATTTTATGTGTAAAT [GTGCAC_site9937]	9.91
ATTTTCTTTTCCATAGTGCAATATAATTATCCATCA [GTGCAC_site9547]	10.9
TTTAGTTCATACTATGCACACTACGTATATTTTTAA [CACACA_site5484]	8.95
TACATATATTATTGCACACATATAAAATACCCCCAA [CACACA_site3895]	10.8
ATATATAATAAATACACACACATGTATTTATAAATA [CACACA_site5135]	6.8
AGGTATATATTACAAGTGCACTGTAAAATTAAAATT	10.5

Sequence	gcPBM binding intensity (ln)
TATTCTTACACGTTTGCACACTAAAATATATATATA [CACACA_site435]	9.97
TAAAAATATATACATACATGCATACATATATATGTA [TGCATGCA_site774]	6.47
AAAATTAGATTATGCACACACACTTAAAAATAATAA [CACACA_site1975]	10.1
CTATATATTTTTCATTGTACACAAATTAAAGAAAAA [XGTACX_site8385]	6.61
ACAAAAAAAATAAGCACACATATATATATATATATA [CACACA_site816]	9.27
GTAATTTTTTTCTATACACACATATCTATAATATAT [CACACA_site7284]	6.94
TCCAAAATATCCTTCACACACGAACAGTTTCATTTA [CACACA_site5511]	6.49
TTCATATAATTATATACATGCATAAATTCTAAGTAA [TGCATGCA_site622]	6.78
TAGTATTATTATTATGCACACAAAAATATTTATACA [CACACA_site9219]	10.4
AACAAATAAAAAAAAATAAAAATAAAAATAAAAAAA [XGTACX_negctrl_site451]	6.36
TATAATAATAATAATAGTACGTATTATTAAAAAACT [XGTACX_site10]	6.58
ATTTATATTATAATATGTACACAAAAAAAATTAGGA [XGTACX_site565]	6.91
AAAATGTGCATATTTGCACACTTCAATATATATATA [CACACA_site1791]	11.2
AGTAGTCTGGAGAAGAGTACATAGTATCTGGTAGCT [XGTACX_site2017]	6.4
ATTGAAAAACCGTTTAGTACATATCATCACGTTTGT [XGTACX_site1295]	6.04
ATATTTATAAATTGCACACAAATAATAACATTATAT [CACACA_site5322]	10.6
TATATATTTTTATGCACACACAAAGAAAATTTTCCT [CACACA_site2863]	10.8
TTTTTTTTTTTTAATGCACACAATATATAATATGTA [CACACA_site3694]	10.2
TTATAGAACTATATTGCACACATAATATATATATAT [CACACA_site9042]	10.1
AATATAAATAATTATACACACTTAATATATATATAC [CACACA_site5533]	6.53
ATTACACATATAGTAGTGCAATAACTCCAAAAAAAA	9.55
TATAAACCTTTTTGCACGCACACAAAAAAAAAATAA [CACACA_site168]	9.61
TGAAATTTTATTAATGTGCACATATATTTATTGTTC	10.8

Sequence	gcPBM binding intensity (ln)
TTTATTAAAATATTCTCACACACCAAAATATGTATG [CACACA_site932]	6.42
TATATATATATATGTGCACACATAAAGATATTATTT [CACACA_site3734]	10.6
TCTTCTTTTTTTTTTTTGTATTATTATAAATATTAT [CACACA_negctrl_site1668]	6.53
ATAATAAAAAAAAATGCACACATATATATATATATA [CACACA_site8766]	9.5
ACATTAAGACACATTGCACACGTGCACCCATAGAAA [CACACA_site8029]	10.5
AAGAGAAAAATATGGTTGCACTAAAAATATATATTT	8.26
AAAATATAATATAATGCACACATAAAACAAAAAAAA [CACACA_site8989]	9.76
ATAATGAACAAAGTAGTGCACTTTCCTTATCTTTTC	10.7
AATTCGTACCTCATTTGTACATATATATATATATAT [XGTACX_site5513]	9.34
GTAGTGGTTGAATATACACACATATATATATATATA [CACACA_site2651]	9.39
TATAAATTTGTTGTTGCATGCAGTATACCAAAAAAA [TGCATGCA_site445]	7.18
TACTTAATTATAAGGACATGCACAAAAGGAATTATT [TGCATGCA_site468]	8.01
ATTAAGACACATTGCACACGTGCACCCATAGAAAAA [CACACA_site408]	10.5
TATGATATCTATAATACACACATATACATAAGATCT [CACACA_site6652]	6.6
TTTGATGGTACACGTACACACCTTGCAAATATTTTT [CACACA_site4645]	7.13
AAATTTTAATTAGACTGTACACATTTTAGAATAATT [XGTACX_site4819]	6.17
TATGCACCCAGACACACACACACAACTAAAAAATAA [CACACA_site2567]	8.1
TTTTTTTTTTTTTTTTGTACTCATATCTACTATCAT [XGTACX_site274]	6.44
AATTTTTTATATGTCACACATTTGTTATTATTATTA [CACACA_site4197]	6.51
TTTTATCTTTTTTTATTTTAATGTATTATTTTTATG [XGTACX_negctrl_site24]	6.61
CATATACAGAAACACACACACACATAAATAAATATA [CACACA_site1343]	6.84
AAAAAATTAGATTATGCACACACACTAATAAATAAT [CACACA_site8604]	9.67
ATATACATATATATGGGTACATATATTAATATATAT [XGTACX_site8358]	6.74

Sequence	gcPBM binding intensity (ln)
TAAGAAATAAATAGTACACACATAGACACCCACCCA [CACACA_site8429]	7.64
TTTTGTTATTTTTGTATGCACTACATATTATTATAT	8.89
TTTGAAATAAATAATGCACACTCTACATATATACGT [CACACA_site2244]	10.6
TATGTGTGCAAAAACTGTACACATTAAAGGTATATA [XGTACX_site7627]	10.3
CATATAAATATTTGTGCACACAATTATTAATAATTA [CACACA_site3884]	11.2
TTATATTTAGTATATGCACACTTTATGTTTGTTATT [CACACA_site5163]	9.53
AAAAAAAAAAAAAGCACACACACATATGTGTATATA [CACACA_site8225]	6.86
AAGTTGAAATAATGTGCACACATTTTTTTTTTTTTT [CACACA_site3368]	9.16
TTATTAGAAAAATGCACACCAAAAAAAAAAAAAAAA [CACACA_site2522]	8.93
AACGATATCTGTACTACACACATTATGTCATCCTAT [CACACA_site5374]	6.81
GTTTTTAGTATTTTTTGTACTTAATACATAGCCTTA [XGTACX_site7318]	6.22
AAAAAAAAAAAAGGCACACAAACATATGTAGACATA [CACACA_site2284]	6.61
AAAAGAAAAAAAAAAAAAAAAAAAATTAAAATATAA [CACACA_negctrl_site17]	5.65
CACAAAAAGAAACACACACACATATATATTTATTAT [CACACA_site3646]	6.73
GCTTTTGTCATGTGCACACACGTATATATTATATAT [CACACA_site6146]	11.5
AATAAATATATATACACACCCATATATATATATATA [CACACA_site2595]	9.48
TAAAAATTGCACAGAAGTACAGTATAAATATATATA [XGTACX_site3421]	10.2
TAATATAATATATGCACACAAATATGTATATATGTG [CACACA_site2134]	9.77
TAAATTATAACGTGCACACATATTTAAAATGAAATG [CACACA_site2820]	10
CAACATTAATATAAAGCACACATATATATAATATAT [CACACA_site8064]	6.39
TATTCATATTTAAAGGTGCAATATTTATTTTGTACA	9.16
ATATGTATTTATATATGTTTGATTTTTTTTTTTTTT [TGCATGCA_negctrl_site506]	6.23
